The results in this text go back to publication PMC4081100, “A DNA-binding-site landscape and regulatory network analysis for NAC transcription factors in Arabidopsis thaliana”.

Experiment in all cases: universal protein binding microarray (PBM); transcription factors of Arabidopsis thaliana; high values mean tight binding
One assay deals with T1, GST-ANAC092(1-176) (Arabidopsis thaliana, UniProt Q9FKA0 1-176).
T1 sequence: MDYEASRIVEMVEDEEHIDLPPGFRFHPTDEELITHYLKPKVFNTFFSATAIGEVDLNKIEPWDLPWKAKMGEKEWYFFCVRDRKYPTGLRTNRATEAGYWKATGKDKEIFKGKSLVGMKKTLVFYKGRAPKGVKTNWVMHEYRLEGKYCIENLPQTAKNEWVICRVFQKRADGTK
Particulars: protein: recombinant; tags: GST; chain copies: 2; dsDNA, one strand shown. A digest of the protocol:
(§1)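 Each value is a normalised enrichment score (E-score) describing binding. The GST-tagged proteins, NAC-domain, full-length or DNA-binding-domain, were induced in cells (zinc-finger proteins with zinc acetate added) and purified on glutathione–Sepharose 4B. They were applied at 200 to 500 nM final, in duplicate, to double-stranded custom all-10-mer Agilent 4 × 180K arrays, and gapped and ungapped 8-mers were scored.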

The target of the next assay is T2, GST-ANAC055(1-171) (Arabidopsis thaliana, UniProt Q9LDY8 1-171).
T2 sequence: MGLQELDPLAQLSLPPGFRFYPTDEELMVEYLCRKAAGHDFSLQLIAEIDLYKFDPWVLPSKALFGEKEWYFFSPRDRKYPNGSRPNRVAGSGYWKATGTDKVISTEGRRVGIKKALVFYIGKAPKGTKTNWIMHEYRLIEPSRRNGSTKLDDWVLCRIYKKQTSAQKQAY
To be noted: protein: recombinant; tags: GST; chain copies: 2; dsDNA, one strand shown. Summed up:
as §1

For another assay, the target named is T3, GST-ATAF1 NAC domain (Arabidopsis thaliana, UniProt Q39013 7-158).
T3 sequence: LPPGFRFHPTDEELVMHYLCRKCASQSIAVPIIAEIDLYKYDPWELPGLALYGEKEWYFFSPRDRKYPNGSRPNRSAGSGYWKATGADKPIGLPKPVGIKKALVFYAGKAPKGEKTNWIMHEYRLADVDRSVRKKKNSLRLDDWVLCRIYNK
To be noted: protein: recombinant; tags: GST; chain copies: 2; dsDNA, one strand shown. A digest of the protocol:
as §1

For assay [1], the target named is T4, GST-ANAC092(1-285) full length (Arabidopsis thaliana, UniProt Q9FKA0 1-285).
T4 sequence: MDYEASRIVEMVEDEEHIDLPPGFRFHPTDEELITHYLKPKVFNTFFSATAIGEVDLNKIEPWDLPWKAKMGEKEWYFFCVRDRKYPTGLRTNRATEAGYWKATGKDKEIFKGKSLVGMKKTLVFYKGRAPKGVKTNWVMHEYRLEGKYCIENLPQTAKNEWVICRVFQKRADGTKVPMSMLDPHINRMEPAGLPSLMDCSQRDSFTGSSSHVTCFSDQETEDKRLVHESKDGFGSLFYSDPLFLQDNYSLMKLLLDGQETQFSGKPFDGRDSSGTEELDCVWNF
Particulars: protein: recombinant; tags: GST; chain copies: 2; dsDNA, one strand shown. A digest of the protocol: as §1

For the next assay, the target named is T5, GST-NTL8 NAC domain (Arabidopsis thaliana, UniProt Q9XIN7 14-156).
T5 sequence: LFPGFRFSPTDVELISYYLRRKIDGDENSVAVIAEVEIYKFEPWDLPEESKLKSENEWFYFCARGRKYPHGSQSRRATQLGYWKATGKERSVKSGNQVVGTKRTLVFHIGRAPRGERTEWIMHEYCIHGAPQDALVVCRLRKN
To be noted: protein: recombinant; tags: GST; chain copies: 2; dsDNA, one strand shown. A digest of the protocol:
as §1

In the next assay the target is T6, GST-VND3 NAC domain (Arabidopsis thaliana, UniProt Q9FH59 12-162).
T6 sequence: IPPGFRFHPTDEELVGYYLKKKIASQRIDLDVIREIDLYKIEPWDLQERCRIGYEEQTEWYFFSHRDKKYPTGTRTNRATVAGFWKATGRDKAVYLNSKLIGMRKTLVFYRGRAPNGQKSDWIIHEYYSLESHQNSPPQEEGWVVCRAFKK
Particulars: protein: recombinant; tags: GST; chain copies: 2; dsDNA, one strand shown. Summed up: as §1

The target of another assay is T7, GST-VND7 NAC domain (Arabidopsis thaliana, UniProt Q9C8W9 9-158).
T7 sequence: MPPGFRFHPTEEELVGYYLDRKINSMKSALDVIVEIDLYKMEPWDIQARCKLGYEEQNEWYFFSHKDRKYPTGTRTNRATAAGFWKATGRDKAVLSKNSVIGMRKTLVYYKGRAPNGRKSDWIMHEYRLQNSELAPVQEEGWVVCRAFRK
To be noted: protein: recombinant; tags: GST; chain copies: 2; dsDNA, one strand shown. Summed up:
as §1

The target in a further assay is GST-WRKY1(266-371) (Arabidopsis thaliana, UniProt Q9SI37 266-371). To be noted: protein: recombinant; tags: GST; dsDNA, one strand shown. Summed up: as §1
The target in the next assay is T8, GST-ANAC019 NAC domain (Arabidopsis thaliana, UniProt Q9C932 14-162).
T8 sequence: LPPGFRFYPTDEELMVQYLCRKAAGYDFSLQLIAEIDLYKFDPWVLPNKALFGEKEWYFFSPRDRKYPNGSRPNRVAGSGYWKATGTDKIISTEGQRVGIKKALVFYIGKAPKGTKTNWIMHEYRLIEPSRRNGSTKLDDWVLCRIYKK
Particulars: protein: recombinant; tags: GST; chain copies: 2; dsDNA, one strand shown. Summed up:
as §1

The target in the next assay is T9, GST-NST2(1-184) (Arabidopsis thaliana, UniProt Q9M274 1-184).
T9 sequence: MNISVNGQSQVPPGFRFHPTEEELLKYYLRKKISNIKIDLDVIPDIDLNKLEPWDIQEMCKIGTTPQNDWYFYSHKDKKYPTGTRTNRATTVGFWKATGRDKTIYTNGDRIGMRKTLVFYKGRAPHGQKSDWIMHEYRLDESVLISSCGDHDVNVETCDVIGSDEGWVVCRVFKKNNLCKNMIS
Particulars: protein: recombinant; tags: GST; chain copies: 2; dsDNA, one strand shown. Summed up:
as §1

A further assay deals with T10, GST-SND1(1-203) (Arabidopsis thaliana, UniProt Q9LPI7 1-203).
T10 sequence: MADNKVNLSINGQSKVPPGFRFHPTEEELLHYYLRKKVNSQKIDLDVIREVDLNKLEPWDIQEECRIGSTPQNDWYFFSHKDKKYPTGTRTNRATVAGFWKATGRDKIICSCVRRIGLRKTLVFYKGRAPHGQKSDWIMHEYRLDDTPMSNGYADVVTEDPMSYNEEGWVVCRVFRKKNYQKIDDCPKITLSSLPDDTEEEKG
Particulars: protein: recombinant; tags: GST; chain copies: 2; dsDNA, one strand shown. A digest of the protocol: as §1

In the next assay the target is GST-NTL6(1-168) (Arabidopsis thaliana, UniProt Q9SCK6 1-168). To be noted: protein: recombinant; tags: GST; chain copies: 2; dsDNA, one strand shown. Summed up: as §1
Another assay deals with T11, GST-NAP(1-166) (Arabidopsis thaliana, UniProt O49255 1-166).
T11 sequence: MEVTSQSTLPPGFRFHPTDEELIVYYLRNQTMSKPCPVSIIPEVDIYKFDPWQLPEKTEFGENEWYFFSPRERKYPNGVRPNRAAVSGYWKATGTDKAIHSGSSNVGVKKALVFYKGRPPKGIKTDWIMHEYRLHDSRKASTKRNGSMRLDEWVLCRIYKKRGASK
Particulars: protein: recombinant; tags: GST; chain copies: 2; dsDNA, one strand shown. Summed up:
as §1

Sequence of GST-WRKY1(266-371) (Q9SI37 266-371): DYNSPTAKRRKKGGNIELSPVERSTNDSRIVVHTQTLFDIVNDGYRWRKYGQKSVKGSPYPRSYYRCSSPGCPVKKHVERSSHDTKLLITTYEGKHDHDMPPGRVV
Sequence of GST-NTL6(1-168) (Q9SCK6 1-168): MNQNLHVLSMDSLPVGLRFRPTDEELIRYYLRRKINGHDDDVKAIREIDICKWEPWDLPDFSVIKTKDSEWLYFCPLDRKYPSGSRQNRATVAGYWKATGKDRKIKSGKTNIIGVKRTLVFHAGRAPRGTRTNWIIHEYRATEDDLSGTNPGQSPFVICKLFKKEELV

For the sequence ATTGACCA, the binding signal stood at 0.0698 E-score with GST-ANAC092(1-176); 0.072 E-score with GST-ANAC055(1-171); 0.107 E-score in the assay with GST-ATAF1 NAC domain; 0.0788 E-score in [1]; 0.163 E-score in the assay with GST-NTL8 NAC domain; 0.129 E-score with GST-VND3 NAC domain. Besides, the binding signal with GST-VND7 NAC domain came out at 0.0794 E-score; in the assay with GST-WRKY1(266-371), 0.482 E-score.
On to ACGCCACG, for which the binding signal came to 0.382 E-score with GST-ANAC092(1-176); 0.147 E-score with GST-ANAC019 NAC domain; 0.14 E-score with GST-ANAC055(1-171); 0.0586 E-score with GST-ATAF1 NAC domain; 0.409 E-score in [1]; 0.128 E-score with GST-NST2(1-184). Moreover, the binding signal with GST-SND1(1-203) was 0.249 E-score.
On to CTGGCGTA, for which the binding signal in the assay with GST-ANAC092(1-176) is 0.371 E-score; in the assay with GST-ANAC019 NAC domain, 0.106 E-score; with GST-ANAC055(1-171) it was 0.0635 E-score; in [1], 0.396 E-score; with GST-NST2(1-184), 0.203 E-score; in the assay with GST-SND1(1-203), 0.409 E-score.
Take AAAGGTAA: the binding signal with GST-NTL6(1-168) is 0.262 E-score; with GST-ANAC055(1-171) it was 0.192 E-score; in assay [1] it was 0.0772 E-score; in the assay with GST-NAP(1-166) it was 0.0527 E-score; with GST-NST2(1-184) it was 0.199 E-score; with GST-NTL8 NAC domain, 0.402 E-score. In addition, the binding signal with GST-SND1(1-203) turned out to be 0.124 E-score.
For ACAGTCAA, the binding signal stood at 0.141 E-score in the assay with GST-ANAC092(1-176); 0.0601 E-score in the assay with GST-ANAC055(1-171); 0.081 E-score in the assay with GST-ATAF1 NAC domain; 0.0848 E-score in assay [1]; 0.0868 E-score with GST-NAP(1-166); 0.164 E-score in the assay with GST-NTL8 NAC domain. Besides, the results for the binding signal in the assay with GST-VND3 NAC domain, in the assay with GST-VND7 NAC domain and with GST-WRKY1(266-371) were 0.0711 E-score, 0.0752 E-score and 0.477 E-score, respectively.
On to AGGTAAGG, for which the binding signal was 0.27 E-score with GST-NTL6(1-168); 0.101 E-score with GST-ANAC019 NAC domain; 0.0822 E-score in assay [1]; 0.424 E-score in the assay with GST-NTL8 NAC domain; 0.147 E-score in the assay with GST-SND1(1-203).
For the sequence GGGGGTAA, the binding signal was 0.147 E-score with GST-NTL6(1-168), 0.166 E-score in assay [1], 0.403 E-score in the assay with GST-NTL8 NAC domain and 0.229 E-score with GST-SND1(1-203).
Regarding ACGCGATC, the binding signal was 0.314 E-score in the assay with GST-ANAC092(1-176); 0.402 E-score in assay [1]; 0.116 E-score in the assay with GST-NAP(1-166); 0.198 E-score with GST-NST2(1-184); 0.364 E-score with GST-SND1(1-203).
In the case of AAGACCAA, the binding signal in the assay with GST-NTL6(1-168) is 0.18 E-score; in the assay with GST-ANAC019 NAC domain it was 0.0878 E-score; with GST-ANAC055(1-171), 0.172 E-score; with GST-ATAF1 NAC domain, 0.105 E-score; in assay [1] it was 0.124 E-score; with GST-NST2(1-184), 0.18 E-score. In addition, the binding signal with GST-VND3 NAC domain is 0.151 E-score; with GST-VND7 NAC domain it was 0.124 E-score; in the assay with GST-WRKY1(266-371), 0.42 E-score.
Consider TGAGGAAA, for which the binding signal with GST-ANAC092(1-176) was found to be 0.0937 E-score; with GST-NTL6(1-168), 0.106 E-score; with GST-NST2(1-184), 0.105 E-score; in the assay with GST-NTL8 NAC domain, 0.429 E-score; with GST-SND1(1-203), 0.172 E-score.
As for GAGGAAAC, the binding signal in the assay with GST-ANAC092(1-176) turned out to be 0.0974 E-score; with GST-ATAF1 NAC domain, 0.0627 E-score; in assay [1], 0.0772 E-score; with GST-NAP(1-166), 0.0571 E-score; with GST-NTL8 NAC domain it was 0.465 E-score; in the assay with GST-SND1(1-203) it was 0.099 E-score.
CACACGCC: the binding signal in the assay with GST-ANAC092(1-176) was determined as 0.396 E-score; with GST-ANAC019 NAC domain it was 0.207 E-score; with GST-ANAC055(1-171), 0.124 E-score; with GST-ATAF1 NAC domain it was 0.145 E-score; in [1], 0.428 E-score; with GST-NST2(1-184) it was 0.134 E-score. Also, the binding signal with GST-SND1(1-203) stood at 0.119 E-score.
In the case of ACTCAACC, the binding signal in the assay with GST-ANAC092(1-176) amounted to 0.366 E-score; in the assay with GST-ANAC055(1-171), 0.0786 E-score; with GST-ATAF1 NAC domain, 0.117 E-score; in assay [1], 0.408 E-score; with GST-NST2(1-184), 0.221 E-score; in the assay with GST-SND1(1-203), 0.381 E-score.
Consider GTCAACGA, for which the binding signal with GST-VND3 NAC domain was determined as 0.0713 E-score; with GST-VND7 NAC domain, 0.104 E-score; with GST-WRKY1(266-371), 0.486 E-score.
Take GCACGCGA: the binding signal with GST-ANAC092(1-176) was 0.287 E-score; in assay [1], 0.429 E-score; in the assay with GST-NST2(1-184) it was 0.191 E-score; in the assay with GST-SND1(1-203), 0.286 E-score.
